Residual activity data for one compound are collected here from ChEMBL document CHEMBL2218924, “A broad activity screen in support of a chemogenomic map for kinase signalling research and drug discovery” (Biochem J, 2013).

Assay [1] addresses T1, Serine/threonine-protein kinase TAO3 (Homo sapiens) (UniProt Q9H2K8).
T1 sequence (whole entry): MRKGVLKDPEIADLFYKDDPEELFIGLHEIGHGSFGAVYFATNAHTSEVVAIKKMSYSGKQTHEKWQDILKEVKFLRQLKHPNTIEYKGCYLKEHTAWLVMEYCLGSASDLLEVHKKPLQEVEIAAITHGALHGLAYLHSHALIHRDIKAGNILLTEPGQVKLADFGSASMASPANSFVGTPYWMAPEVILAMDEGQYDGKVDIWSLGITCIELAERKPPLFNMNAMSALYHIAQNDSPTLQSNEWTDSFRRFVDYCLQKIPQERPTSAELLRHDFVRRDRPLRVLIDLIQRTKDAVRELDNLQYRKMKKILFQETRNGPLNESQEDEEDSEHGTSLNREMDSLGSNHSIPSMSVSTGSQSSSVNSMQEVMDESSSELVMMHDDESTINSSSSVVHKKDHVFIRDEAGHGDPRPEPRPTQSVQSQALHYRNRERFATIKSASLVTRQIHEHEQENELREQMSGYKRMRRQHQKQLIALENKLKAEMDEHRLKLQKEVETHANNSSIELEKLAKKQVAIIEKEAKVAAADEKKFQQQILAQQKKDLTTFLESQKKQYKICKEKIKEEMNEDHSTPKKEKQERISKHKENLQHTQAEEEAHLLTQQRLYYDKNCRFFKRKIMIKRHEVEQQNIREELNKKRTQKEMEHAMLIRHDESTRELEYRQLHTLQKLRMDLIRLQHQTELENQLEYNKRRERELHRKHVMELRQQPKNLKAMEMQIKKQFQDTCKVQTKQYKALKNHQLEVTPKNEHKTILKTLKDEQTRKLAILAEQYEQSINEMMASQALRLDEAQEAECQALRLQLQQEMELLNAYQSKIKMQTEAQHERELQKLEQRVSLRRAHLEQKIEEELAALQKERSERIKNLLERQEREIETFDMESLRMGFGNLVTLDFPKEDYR
The conditions noted are these: at 10 µM.

Assay [2] concerns the target T2, Serine/threonine-protein kinase TBK1 (Homo sapiens) (UniProt Q9UHD2).
T2 sequence (whole entry): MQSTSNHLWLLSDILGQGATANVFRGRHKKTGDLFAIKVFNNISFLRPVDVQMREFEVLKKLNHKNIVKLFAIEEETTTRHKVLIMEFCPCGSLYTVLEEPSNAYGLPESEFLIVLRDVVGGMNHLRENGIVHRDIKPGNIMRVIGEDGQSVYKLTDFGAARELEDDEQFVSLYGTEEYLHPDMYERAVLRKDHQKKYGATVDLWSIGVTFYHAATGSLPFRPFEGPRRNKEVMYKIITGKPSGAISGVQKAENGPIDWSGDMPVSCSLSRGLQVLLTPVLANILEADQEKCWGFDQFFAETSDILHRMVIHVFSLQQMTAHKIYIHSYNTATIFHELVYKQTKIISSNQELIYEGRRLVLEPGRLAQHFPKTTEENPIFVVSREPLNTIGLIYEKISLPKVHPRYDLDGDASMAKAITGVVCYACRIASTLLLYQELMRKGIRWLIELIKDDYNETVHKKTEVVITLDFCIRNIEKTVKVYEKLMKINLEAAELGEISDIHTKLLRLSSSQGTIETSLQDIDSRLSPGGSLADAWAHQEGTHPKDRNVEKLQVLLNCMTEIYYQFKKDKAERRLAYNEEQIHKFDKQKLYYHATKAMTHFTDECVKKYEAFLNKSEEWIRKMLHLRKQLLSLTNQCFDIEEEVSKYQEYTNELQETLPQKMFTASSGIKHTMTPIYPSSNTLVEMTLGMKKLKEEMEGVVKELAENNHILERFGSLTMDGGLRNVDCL
The note with it: at 1 µM.

The target in assay [3] is T2, Serine/threonine-protein kinase TBK1 (Homo sapiens). The conditions noted are these: at 10 µM.
The target in assay [4] is T3, TGF-beta receptor type-1 (Homo sapiens) (UniProt P36897).
T3 sequence (whole entry): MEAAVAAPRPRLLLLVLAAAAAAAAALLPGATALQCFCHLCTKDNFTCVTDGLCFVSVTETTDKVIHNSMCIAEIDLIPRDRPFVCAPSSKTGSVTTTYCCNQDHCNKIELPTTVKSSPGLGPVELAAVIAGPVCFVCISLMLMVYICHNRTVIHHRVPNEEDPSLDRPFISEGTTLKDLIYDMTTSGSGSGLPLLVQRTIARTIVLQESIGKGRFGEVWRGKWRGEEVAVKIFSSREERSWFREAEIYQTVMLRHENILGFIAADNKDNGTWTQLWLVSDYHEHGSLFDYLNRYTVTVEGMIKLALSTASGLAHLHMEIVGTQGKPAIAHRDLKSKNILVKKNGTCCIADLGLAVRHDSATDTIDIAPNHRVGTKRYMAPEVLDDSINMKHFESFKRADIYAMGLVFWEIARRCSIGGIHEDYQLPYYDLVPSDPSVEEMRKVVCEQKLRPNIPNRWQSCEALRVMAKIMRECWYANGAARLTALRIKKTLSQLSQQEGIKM
The note with it: at 1 µM.

In assay [5] the target is T3, TGF-beta receptor type-1 (Homo sapiens). The note with it: at 10 µM.
The target of assay [6] is T4, Inhibitor of nuclear factor kappa-B kinase subunit alpha (Homo sapiens) (UniProt O15111).
T4 sequence (whole entry): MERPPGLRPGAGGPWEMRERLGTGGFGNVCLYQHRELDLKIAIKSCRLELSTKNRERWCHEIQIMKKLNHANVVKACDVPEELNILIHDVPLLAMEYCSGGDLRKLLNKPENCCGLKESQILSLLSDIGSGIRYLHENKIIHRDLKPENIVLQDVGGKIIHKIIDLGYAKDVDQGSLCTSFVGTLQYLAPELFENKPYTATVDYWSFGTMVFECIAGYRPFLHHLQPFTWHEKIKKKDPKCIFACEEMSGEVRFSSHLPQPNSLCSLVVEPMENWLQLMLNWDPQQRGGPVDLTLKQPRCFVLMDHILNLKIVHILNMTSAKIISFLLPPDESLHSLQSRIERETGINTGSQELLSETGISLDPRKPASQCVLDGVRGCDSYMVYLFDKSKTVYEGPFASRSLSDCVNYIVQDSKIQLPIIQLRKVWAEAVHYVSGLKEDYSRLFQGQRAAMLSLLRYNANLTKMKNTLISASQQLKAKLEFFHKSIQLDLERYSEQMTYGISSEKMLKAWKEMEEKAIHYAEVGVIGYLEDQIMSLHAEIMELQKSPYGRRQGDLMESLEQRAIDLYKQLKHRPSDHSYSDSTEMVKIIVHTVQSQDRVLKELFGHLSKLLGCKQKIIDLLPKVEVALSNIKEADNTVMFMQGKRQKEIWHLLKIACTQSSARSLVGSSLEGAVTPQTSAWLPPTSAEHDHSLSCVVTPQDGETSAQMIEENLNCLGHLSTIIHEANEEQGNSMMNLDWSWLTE
The conditions noted are these: at 1 µM.

For assay [7], the target named is T5, Inhibitor of nuclear factor kappa-B kinase subunit beta (Homo sapiens) (UniProt O14920).
T5 sequence (whole entry): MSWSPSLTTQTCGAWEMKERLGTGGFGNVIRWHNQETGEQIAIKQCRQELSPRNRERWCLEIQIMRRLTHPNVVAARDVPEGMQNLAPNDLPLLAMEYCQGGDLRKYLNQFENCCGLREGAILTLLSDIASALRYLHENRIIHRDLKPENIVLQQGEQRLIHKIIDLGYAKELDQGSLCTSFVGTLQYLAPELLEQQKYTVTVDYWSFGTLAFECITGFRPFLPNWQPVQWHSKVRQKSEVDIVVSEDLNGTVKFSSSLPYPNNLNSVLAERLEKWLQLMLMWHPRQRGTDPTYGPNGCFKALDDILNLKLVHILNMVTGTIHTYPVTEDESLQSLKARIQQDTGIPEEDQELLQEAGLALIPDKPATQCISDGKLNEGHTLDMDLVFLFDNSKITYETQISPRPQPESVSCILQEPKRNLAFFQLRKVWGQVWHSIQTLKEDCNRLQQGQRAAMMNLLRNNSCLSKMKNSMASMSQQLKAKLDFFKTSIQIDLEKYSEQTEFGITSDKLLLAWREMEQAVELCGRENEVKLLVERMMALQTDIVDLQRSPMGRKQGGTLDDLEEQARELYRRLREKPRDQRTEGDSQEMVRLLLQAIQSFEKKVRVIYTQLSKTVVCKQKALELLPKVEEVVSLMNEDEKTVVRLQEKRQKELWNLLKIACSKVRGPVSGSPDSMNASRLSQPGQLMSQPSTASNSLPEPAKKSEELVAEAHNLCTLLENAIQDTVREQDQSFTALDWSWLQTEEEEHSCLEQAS
The conditions noted are these: at 1 µM.

The target in assay [8] is T5, Inhibitor of nuclear factor kappa-B kinase subunit beta (Homo sapiens). The note with it: at 10 µM.
The target in assay [9] is Insulin receptor (Homo sapiens) (UniProt P06213). The note with it: at 1 µM.
Chain of Insulin receptor (Homo sapiens) (P06213 28-758 limits assumed): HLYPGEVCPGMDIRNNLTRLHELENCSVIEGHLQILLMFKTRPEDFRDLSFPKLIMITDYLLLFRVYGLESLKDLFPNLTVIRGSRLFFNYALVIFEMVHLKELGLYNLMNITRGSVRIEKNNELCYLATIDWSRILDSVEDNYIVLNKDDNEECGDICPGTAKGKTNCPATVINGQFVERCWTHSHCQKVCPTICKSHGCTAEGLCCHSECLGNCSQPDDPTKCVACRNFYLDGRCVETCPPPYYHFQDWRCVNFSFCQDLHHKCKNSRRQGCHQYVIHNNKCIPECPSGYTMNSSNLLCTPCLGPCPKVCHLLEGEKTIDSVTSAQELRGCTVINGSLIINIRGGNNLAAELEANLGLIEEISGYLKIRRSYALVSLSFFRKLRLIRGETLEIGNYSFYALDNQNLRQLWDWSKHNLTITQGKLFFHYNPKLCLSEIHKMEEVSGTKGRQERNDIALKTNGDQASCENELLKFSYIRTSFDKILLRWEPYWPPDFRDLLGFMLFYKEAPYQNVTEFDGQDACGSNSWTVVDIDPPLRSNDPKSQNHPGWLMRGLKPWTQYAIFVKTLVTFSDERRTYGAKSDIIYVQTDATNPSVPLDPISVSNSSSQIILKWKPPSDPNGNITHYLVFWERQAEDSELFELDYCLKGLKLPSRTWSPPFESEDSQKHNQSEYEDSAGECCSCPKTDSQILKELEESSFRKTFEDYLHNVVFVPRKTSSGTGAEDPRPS
Chain of Insulin receptor (Homo sapiens) (P06213 763-1382 limits assumed): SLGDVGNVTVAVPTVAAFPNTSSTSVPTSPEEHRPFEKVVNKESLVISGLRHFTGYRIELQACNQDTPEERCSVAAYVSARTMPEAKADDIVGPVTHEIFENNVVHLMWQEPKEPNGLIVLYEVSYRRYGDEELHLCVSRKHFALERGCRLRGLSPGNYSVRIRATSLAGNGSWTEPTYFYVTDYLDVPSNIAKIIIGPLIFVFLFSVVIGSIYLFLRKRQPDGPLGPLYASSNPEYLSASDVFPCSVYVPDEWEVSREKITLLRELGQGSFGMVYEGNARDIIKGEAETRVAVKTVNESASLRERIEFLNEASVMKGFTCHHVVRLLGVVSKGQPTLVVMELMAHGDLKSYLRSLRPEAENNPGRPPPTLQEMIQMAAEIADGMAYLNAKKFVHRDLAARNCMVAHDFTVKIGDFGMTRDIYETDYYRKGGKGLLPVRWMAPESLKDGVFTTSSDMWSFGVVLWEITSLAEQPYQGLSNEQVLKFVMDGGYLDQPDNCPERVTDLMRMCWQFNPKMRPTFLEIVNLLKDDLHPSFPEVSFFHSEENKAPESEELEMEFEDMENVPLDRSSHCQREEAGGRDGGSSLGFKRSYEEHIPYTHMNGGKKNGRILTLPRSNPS

In the case of `COc1cc2ncnc(N3CCN(C(=O)Nc4ccc(Oc5ccccc5)cc4)CC3)c2cc1OC`, the residual activity in assay [1] came to 77%; in assay [2] it was 57%; in assay [3], 53%; in assay [4], 80%; in assay [5], 76%; in assay [6] it was 103%. Also, the residual activity came to 113% in assay [7], 115% in assay [8] and 115% in assay [9].

The term residual activity denotes the signal under treatment as a percentage of the control signal.
